Assay outcomes: PubChem BioAssay, National Center for Advancing Translational Sciences (NCATS)
RORgamma inh: qHTS for inhibitors of ROR gamma transcriptional activity. Potency, µM (titrated, usually from 53.6 µM), for the others: at the highest dose activity change, negative = inhibition, most hits filed as inhibitors. Nuclear receptor ROR-gamma (Mus musculus), P51450. actives 5.4% (n = 310,000). Drosophila S2 Gal4-RORgamma UAS-luciferase reporter, 20 h; also: potency is read from the fitted curve at half-maximal effect; % is scaled to controls: 0 for no effect and ±100 for the full control effect; nearly all actives have a fitted effect of over 60% in size
Target sequence (P51450 whole entry, looked up, the tested form may be a part): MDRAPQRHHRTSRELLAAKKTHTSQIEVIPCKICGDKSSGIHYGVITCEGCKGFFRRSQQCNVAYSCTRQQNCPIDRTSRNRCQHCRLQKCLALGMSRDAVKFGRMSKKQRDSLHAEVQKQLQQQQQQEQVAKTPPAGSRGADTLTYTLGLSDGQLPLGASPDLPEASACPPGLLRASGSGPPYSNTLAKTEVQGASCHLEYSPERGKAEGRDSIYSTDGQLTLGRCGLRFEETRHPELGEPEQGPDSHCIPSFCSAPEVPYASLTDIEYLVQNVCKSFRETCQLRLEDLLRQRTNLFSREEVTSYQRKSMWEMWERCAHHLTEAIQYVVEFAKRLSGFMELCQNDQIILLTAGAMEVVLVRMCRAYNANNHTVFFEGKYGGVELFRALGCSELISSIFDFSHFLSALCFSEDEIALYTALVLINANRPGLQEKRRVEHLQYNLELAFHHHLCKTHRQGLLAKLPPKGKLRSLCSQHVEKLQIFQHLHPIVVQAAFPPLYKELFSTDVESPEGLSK
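Drosophila S2 cells stably expressing Gal4-DBD/mouse RORγ fusion under metallothionein promoter plus UAS-luciferase; compound 1 h, then 700 uM CuSO4 induction for 20 h at ambient temperature; inhibition read as reduced luminescence.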
MCF10A rereplic: A quantitative high throughput screen for small molecules that induce DNA re-replication in MCF 10a normal breast cells | MCF 10A DNA re-replication, Hoechst nuclear intensity, 48 h | Potency, µM (titrated, usually from 46.1 µM), without a hit: at the top dose activity, positive = re-replication, usual class: activators | actives 2.9% (n = 350,000) | AID 624296, 2012; also: potency is read from the fitted curve at half-maximal effect; % of control where 0% means no effect; nearly all actives have a fitted effect of over 50% in size
IL-1B inflam inh: qHTS for Inhibitors of Inflammasome Signaling: IL-1-beta AlphaLISA Primary Screen. THP-1 LPS/ATP IL-1B secretion, AlphaLISA, 16 h; stronger effect = lower value. activity change, % at 57.5 µM. actives 4.7% (n = 360,000). AID 743279, 2014; in the data active = activity change below about -50%; inconclusive = mostly about -30% to -49%; also: % is scaled to controls: 0 for no effect and ±100 for the full control effect
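THP-1 cells pretreated 1 hr with compounds (up to 57.5 uM final), then stimulated with LPS (250 ng/mL final) plus ATP (1.25 mM final); secreted IL-1B measured by AlphaLISA after 16 hr, decreased signal indicating inhibition.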
VP16 counter: VP16 counterscreen qHTS for inhibitors of ROR gamma transcriptional activity; Drosophila S2 Gal4-VP16 UAS-luciferase, luminescence, 20 h; Potency, µM (top dose mostly 53.6 µM), inactives show top-dose activity, negative = inhibition, hits mostly inhibitors; actives 3.5% (n = 310,000); AID 2546, 2010;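 also: Gal4-VP16 expression switched on by copper sulfate through the metallothionein promoter; potency is read from the fitted curve at half-maximal effect; % is scaled to controls: 0 for no effect and ±100 for the full control effect; nearly all actives have a fitted effect of over 50% in size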
SW480 rereplic: A quantitative high throughput screen for small molecules that induce DNA re-replication in SW480 colon adenocarcinoma cells; SW480 DNA re-replication, Hoechst DNA content imaging, 48 h; Potency, µM (highest dose often 46.1 µM), for inactives: top-dose re-replication activation, most hits filed as activators; AID 624297, 2012; actives 1.8% (n = 340,000); also: potency is read from the fitted curve at half-maximal effect; % of control where 0% means no effect; nearly all actives have a fitted effect of over 55% in size
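Cells (250 per well) received 23 nL compound or DMSO by pin tool and were kept 48 hr at 37 C, 5% CO2. Nuclei were then stained with Hoechst for 40 min and scanned for DNA content.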
The depositor's hits bear a star; ? = inconclusive; . = not tested or not shown; [ ] = dose if it differs, or a comment. A selection: hits, their analogues and other compounds. The true share with any hit is near 11%. Unless noted, calls follow the shape of the dose curve; as a rule, active = well fitted curve in the direction sought with a large enough effect; inconclusive = small, poorly fitted or top-dose-only effect, or another doubt; inactive = no such curve, though single readings can be large; an effect the other way counts as inactive or inconclusive.

SMILES	RORgamma inh	MCF10A rereplic	IL-1B inflam inh	VP16 counter	SW480 rereplic
COc1ccc(-c2csc(Nc3ccc(S(=O)(=O)Nc4cc(OC)nc(OC)n4)cc3)n2)cc1	?	?	-75*	?	-5%
CC(C)Cc1cc(C(=O)O)c2ccccc2n1	.	-10%	19	.	-16%
Cc1ccsc1CNc1ncnc2ccc(-c3c(C)noc3C)cc12	?	5.8µM*	.	?	-1%
Cc1cc(S(=O)(=O)N2CCOCC2)ccc1OCC(=O)NCCCn1ccnc1	-30%	0%	-5	-7%	?
NS(=O)(=O)c1ccc(CNC(=S)Nc2ccc(F)c(Cl)c2)cc1	42%	-6%	1	?	-2%
N=C(N)N=Nc1c(O)[nH]c2ccc(Br)cc12	-3%	-16%	-24	-1%	-7%
O=C(COC(=O)/C=C/c1ccccc1)NCCNC(=O)COC(=O)/C=C/c1ccccc1	.	-2%	-16	.	?
CCCC(NC(=O)CCl)c1ccccc1 (centres undefined)	-40%	8%	-92*	-28%	12%
CCCC[C@@H]1CCCO[C@@](C(=O)NCc2ccc(S(C)(=O)=O)cc2)(C(F)(F)F)C1	-19%	.	.	1%	.
COc1ccc2c(c1)C(=O)N1[C@H]3c4cc(Cl)ccc4OC[C@@H]3[C@H](c3ccccc3)[C@]1(C)C(=O)N2	.	?	?	.	9.2µM*
Cc1cc2c(cc1C)-n1nnnc1C(N1CCN(c3ncccc3C#N)CC1)C(=O)N2 (centres undefined)	.	.	32	.	.
Cc1oc2c(C)c3oc(=O)c(CCC(=O)O)c(C)c3cc2c1-c1ccccc1	12%	11%	18	-4%	-17%
COc1cc(-c2n[nH]c(=S)n2-c2ccccc2C(F)(F)F)cc(OC)c1OC	?	10%	6	-8%	-4%
COCc1cc(C)nc(SCc2ccccc2)c1C#N	-1%[1.91 µM]	-2%	0	6%	-42%
Cc1ccc(COc2ccccc2-c2cc(C(=O)N/N=C/c3cccnc3)[nH]n2)cc1	-45%	8.2µM*	3	?	57%
CCCN(CC(=O)Nc1ccccc1OC)C(=O)CSc1ccc(Br)cc1C	.	?	-54*	.	?
COc1ccc(-c2n[nH]c(=S)n2-c2ccc(C)cc2C)cc1	2.8µM*	6%	41	5µM*	-10%
Cc1cc(C(=O)COc2cccnc2[N+](=O)[O-])c(C)n1-c1ccccc1	?	20%	10	?	-1%
CC(/C=C/c1ccccc1)=N/NC(=O)c1cc([N+](=O)[O-])cc([N+](=O)[O-])c1	0.18µM*	17%	0	0.18µM*	-5%
CCN1C(=O)c2cccc3c(S(=O)(=O)NCc4ccco4)ccc1c23	-45%	12µM*	18	22%	?
CC(C)C(Cl)=NOC(=O)Nc1ccc(F)cc1	.	3.3µM*	-100*	.	?
COc1cc(Br)c(CN2CCCN(C)CC2)cc1OC	-16%	4%	-9	-13%	-9%
Cc1ccc2nc(CSc3nc(C)ccc3C#N)[nH]c2c1	3.5µM*	?	?	2µM*	?
CC(C)CNc1ncnc2c1ncn2[C@H]1CN(Cc2ccc(C(=O)O)cc2)C[C@@H](CO)O1	.	.	-1	.	.
COc1ccc(C(=O)NNC2=C(C(=O)C(F)(F)F)CCC2)cc1	14µM*	?	131	?	?
SMILES	RORgamma inh	MCF10A rereplic	IL-1B inflam inh	VP16 counter	SW480 rereplic
Cc1cc(C(=O)OCC(=O)NNC(=O)c2cccs2)ccc1[N+](=O)[O-]	.	?	7	.	12µM*
CCC1Cc2cc(O)ccc2C2=C1c1ccc(O)cc1CC2CC (centres undefined)	?	.	.	13µM*	.
O=C(NC(=S)Nc1ccccc1O)c1ccc(-c2ccc(Cl)cc2)o1	3.2µM*	16µM*	-1	7.9µM*	14%
CCCCCCSc1cccc(-c2nc3ccc(C)cn3c2NCc2ccccc2)c1	.	?	-61*	.	-7%
O=C1CS/C(=N\NC(=O)c2ccccc2)N1	2.8µM*	6%	8	16µM*	-66%
CN(CC(=O)Nc1cccc(F)c1)C(=O)c1ccc2c(c1)CC(c1ccccc1)OC2=O (centres undefined)	.	18µM*	-13	.	18µM*
CCN1C(=O)[C@H]2[C@@H](c3ccc(OC)cc3)N3C(=O)CN(CCOC)C(=O)[C@@]3(C)[C@H]2C1=O	-11%	-5%	3	3%	2%
